Active and inactive are the calls of the source. Calls come from the whole dose curve; as a rule, active = well fitted curve in the direction sought with a large enough effect in the repeat runs; inconclusive = weak or mixed curves; inactive = flat fitted curve, though single readings scatter.
Assay: qHTS assay to test for compound auto fluorescence at 460 nm (blue) in HepG2 cells (AID 720687)
Settings: autofluorescence 405/460 nm, 1 h; series mostly up to 91.3 µM
Source text: U.S. Tox21 Program National Center for Advancing Translational Sciences [NCATS] NIH Chemical Genomics Center [NCGC] U.S. Environmental Protection Agency [EPA] National Institutes of Environmental Health Sciences [NIEHS] National Toxicology Program [NTP] U.S. Food and Drug Administration [FDA] Tox21 Assay Overview: Compound auto fluorescence often interferes with screening of the compound library against various biological targets and signaling pathways. Some of these compounds may have fluorophoric properties. Such properties may interfere with the assay outputs resulting in false positives and/or negatives. To decrease such complications and ensure the compound activities are relevant in terms of biological response, the Tox21 10K compound library was screened for auto fluorescence. From the fluorophores used as reporter signals in our screening assays, the auto fluorescence equivalencies of compounds against three fluorophores have been evaluated: Triamterene, Fluorescein and Rose Bengal sodium for blue, green and red fluorescence, respectively. The fluorescence intensities were measured using Excitation/Emission wavelengths at 405/460nm, 485/535nm and 540/590nm for blue, green and red labels, respectively. This assay includes the blue fluorescence data.
Tox21 Assay Protocol Summary: 2,000 HepG2 cells in 5 uL of culture medium (MEM containing 10% FBS) per well were dispensed into black wall/clear bottom 1536-well plates using a Multidrop Combi Dispenser (ThermoFisher Scientific, Waltham, MA). The assay plates were incubated overnight at 37 C to allow cell attachment to the well bottom, followed by the transfer of 23 nL compound or DMSO vehicle by a pintool work station (Kalypsys , San Diego, CA). After the assay plates were incubated for 1 hr at 37 C and 5% CO2, fluorescence intensities in the assay plates were measured by an Envision (PerkinElmer, Shelton, CT) plate reader using three labels for measuring blue, green and red fluorescence at […] 460, 535 and 590 nm respectively.
For `COc1nn(CSP(=S)(OC)OC)c(=O)s1`, the outcome was “inactive”. With `O=NN1CCCCCC1` the outcome was “inactive”. In the case of `CC1C(=O)C[C@]2(C(C)C)C[C@H]12` (stereo not given in full), the outcome is reported as “inactive”. In the case of `C=CCN1CC[C@]23c4c5ccc(O)c4O[C@H]2C(=O)CC[C@@]3(O)[C@H]1C5`, the outcome is reported as “inactive”. For `O=Cc1ccc(Cl)cc1Cl`, the outcome was “inactive”. In the case of `O=C(NC(=O)c1c(F)cccc1F)Nc1ccc(OC(F)(F)C(F)OC(F)(F)F)c(Cl)c1` (stereo not given), the outcome is reported as “inactive”. With `COc1cc(Cl)c(OC)cc1Cl` the outcome was “inactive”. With `CCBr` the outcome was “inactive”. With `CC1(C)CCC(Cc2ccc(Cl)cc2)C1(O)Cn1cncn1` (stereo not given) the outcome was “inactive”. For `CCOP(=O)(OCC)O/C(=C/Cl)c1ccc(Cl)cc1Cl`, the outcome was “inactive”. For `CCOP(=S)(Oc1ccc([N+](=O)[O-])cc1)c1ccccc1` (stereo not given), the outcome was “inactive”. For `Nc1nc(=S)[nH][nH]1`, the outcome was “inactive”. In the case of `N#Cc1cc(I)c(O)c(I)c1`, the outcome is reported as “inactive”. For `O=C(O)c1ccccc1C(=O)Nc1cccc2ccccc12`, the outcome was “inactive”. For `CCC(COC(=O)c1cc(OC)c(OC)c(OC)c1)(c1ccccc1)N(C)C` (stereo not given), the outcome was “inactive”. With `COC1=CC(=O)O[C@@H](CCc2ccccc2)C1` the outcome was “inactive”. With `O=NN1CCNCC1` the outcome was “inactive”. For `CC(C)(OO)c1ccccc1`, the outcome was “inactive”. For `C=CCCl`, the outcome was “inactive”. In the case of `C=CC[C@]1(O)CC[C@H]2[C@@H]3CCC4=CC(=O)CCC4=C3C=C[C@@]21C`, the outcome is reported as “inactive”. With `COC(=O)C(Br)CBr` (stereo not given) the outcome was “inactive”. For `Brc1ccccc1`, the outcome was “inactive”. In the case of `COCCOCCO`, the outcome is reported as “inactive”. In the case of `CCc1ccc(C(=O)NN(C(=O)c2cc(C)cc(C)c2)C(C)(C)C)cc1`, the outcome is reported as “inactive”. In the case of `N#C/C(N)=C(/N)C#N`, the outcome is reported as “inactive”. In the case of `C=COC(C)=O`, the outcome is reported as “inactive”. For `CCOP(=S)(OCC)SCn1nnc2ccccc2c1=O`, the outcome was “inactive”. In the case of `ClC=C(Cl)Cl`, the outcome is reported as “inactive”. In the case of `CC1(C)[C@H](C=C(Cl)Cl)[C@@H]1C(=O)O[C@@H](C#N)c1cccc(Oc2ccccc2)c1`, the outcome is reported as “inactive”. With `CCOC(=O)[C@]1(c2ccccc2)Oc2ccccc2[C@@H]1N` the outcome was “inactive”. In the case of `NC(=O)C(Cl)(Cl)Cl`, the outcome is reported as “inactive”. In the case of `C=CC(C)=O`, the outcome is reported as “inactive”. With `CCCCCC[N+](=O)[O-]` the outcome was “inactive”. With `NC(=O)CI` the outcome was “inactive”. In the case of `CN1[C@@H]2CC[C@H]1CC(OC(=O)c1cc(Cl)cc(Cl)c1)C2` (stereo not given in full), the outcome is reported as “inactive”. In the case of `COC(C)(C)CCC[C@H](C)C/C=C/C(C)=C/C(=O)OC(C)C`, the outcome is reported as “inactive”. For `C=CC(=O)OC`, the outcome was “inactive”. With `OCCCBr` the outcome was “inactive”. In the case of `CCCCC(O)(Cn1cncn1)c1ccc(Cl)cc1Cl` (stereo not given), the outcome is reported as “inactive”. For `Cc1cc(=O)[nH]o1`, the outcome was “inactive”.
